RXFP1 ag: activates the human relaxin receptor RXFP1. Potency, µM (titrated, usually from 57.5 µM), for inactives: at the highest dose activation, most hits filed as activators. actives 0.3% (n = 370,000). AID 2676. Q9HBX9. HEK293T-RXFP1 cAMP TR-FRET, 30 min; response scale: percent of porcine relaxin response, buffer zero; active = well fitted activation curve with a large enough effect; inconclusive = small, poorly fitted or top-dose-only effect; also: potency is read from the fitted curve at half-maximal effect; % is scaled to controls: 0 for no effect and ±100 for the full control effect; nearly all actives have a fitted effect of over 60% in size
Target sequence (Q9HBX9 whole entry, looked up): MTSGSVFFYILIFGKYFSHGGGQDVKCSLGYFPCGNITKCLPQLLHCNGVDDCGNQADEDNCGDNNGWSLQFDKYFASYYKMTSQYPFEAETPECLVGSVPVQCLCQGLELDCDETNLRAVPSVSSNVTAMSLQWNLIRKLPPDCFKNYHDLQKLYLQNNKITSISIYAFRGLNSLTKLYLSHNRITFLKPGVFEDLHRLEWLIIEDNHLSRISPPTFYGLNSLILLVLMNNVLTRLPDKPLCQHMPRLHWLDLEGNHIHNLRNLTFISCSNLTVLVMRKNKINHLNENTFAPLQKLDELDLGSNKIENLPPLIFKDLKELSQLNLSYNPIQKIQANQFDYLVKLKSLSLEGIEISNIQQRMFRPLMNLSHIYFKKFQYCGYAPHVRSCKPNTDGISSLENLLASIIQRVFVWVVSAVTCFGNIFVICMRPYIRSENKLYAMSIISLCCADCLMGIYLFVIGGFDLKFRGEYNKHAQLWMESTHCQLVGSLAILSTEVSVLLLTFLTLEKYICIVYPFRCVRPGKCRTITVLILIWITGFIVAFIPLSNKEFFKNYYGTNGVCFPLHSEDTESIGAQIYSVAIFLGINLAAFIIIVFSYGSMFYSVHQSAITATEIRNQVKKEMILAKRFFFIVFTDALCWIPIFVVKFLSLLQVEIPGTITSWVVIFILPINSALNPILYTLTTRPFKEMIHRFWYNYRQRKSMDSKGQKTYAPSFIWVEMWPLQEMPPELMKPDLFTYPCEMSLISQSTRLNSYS
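cAMP rise read by TR-FRET after 30 min, 37C compound exposure (up to 58 uM) in RXFP1-transfected HEK293 cells with Ro 20174 present. EC50 from Hill-equation fits, with 29 nM porcine relaxin as 100% and buffer as basal.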
Akt phos inh: inhibitors of Akt phosphorylation; AID 651550; Neuro2A IGF-stimulated pAkt S473 HTRF, 20 min; hits give low values; actives 0.32% (n = 360,000); activity change, % for hits at 50 µM; in the data active = activity change below about -80%; inconclusive = mostly about -51% to -80%; also: % is scaled to controls: 0 for no effect and ±100 for the full control effect
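Neuro2A cells (4,500/well, DMEM with 0.5% FBS) were treated with compound at a single 50 µM final concentration, stimulated with 6 nM IGF for 20 min at 37 °C, and lysed. Phospho-Akt Ser473 was read by HTRF as 665/615 ratio ×10^4.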
gsp agonist: agonists of gsp mutant (McCune-Albright syndrome) | Potency, µM (doses to about 76.9 µM), inactives show at the highest dose activation (cAMP increase), most hits filed as activators | gsp mutant cells, cAMP HTRF, 30 min | AID 624287 | actives 0.13% (n = 340,000); active = well fitted activation curve with a large enough effect; inconclusive = small, poorly fitted or top-dose-only effect, or another doubt; inactive = no such curve, though single readings can be large or run the other way; cell line not stated here;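 also: phosphodiesterase inhibitor Ro 20-1724 added with compounds to block cAMP breakdown; potency is read from the fitted curve at half-maximal effect; nearly all actives have a fitted effect of over 60% in size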
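Cells stably selected in G418 were plated at 2000/well, grown 16-24 hr, then given compounds in DMSO with the PDE inhibitor […] (300 uM solution added) for 30 min at 37C; cAMP was read by HTRF.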
RXFP1 antagonist: blocks the human relaxin receptor RXFP1. HEK293-RXFP1, relaxin-stimulated cAMP HTRF, 30 min; hits give low values. activity change, negative = inhibition, % at 57.5 µM. actives 0.59% (n = 350,000);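 active = activity change of -60% or lower, but not beyond a set lower limit; inconclusive = change between -60% and -40%, or beyond the set limit; inactive = change above -40%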; also: % is scaled to controls: 0 for no effect and ±100 for the full control effect
gsp antagonist: antagonists of gsp mutant (McCune-Albright syndrome) | gsp-mutant cells, cAMP HTRF, 30 min | Potency, µM (doses to about 76.9 µM), for inactives: top-dose activity change, negative = inhibition, usual class: inhibitors | actives 0.4% (n = 340,000) | AID 624288; calls by dose curve; cell line not stated here;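 also: intracellular cAMP measured with PDE inhibitor Ro 20-1724 present during compound exposure; potency is read from the fitted curve at half-maximal effect; % is scaled to controls: 0 for no effect and ±100 for the full control effect; nearly all actives have a fitted effect of over 65% in size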
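Cells in G418 medium, seeded 16-24 h, 37C; buffer exchange to DPBS + 1 mM CaCl2, 0.5 mM MgCl2, 0.05% BSA; cpds in DMSO + […] (300 uM stock), 30 min 37C; HTRF cAMP detection.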
Active calls of the source: *; i = inactive; ? = inconclusive; nt = no result shown; ! = not active in a repeat; [ ] = remark or other dose. In the library only some 1.3% were active in any assay of this set; here they are far more common.

SMILES | RXFP1 ag | Akt phos inh | gsp agonist | RXFP1 antagonist | gsp antagonist
Fc1ccc(C2CC(c3ccccc3)Nc3ncnn32)cc1 (stereo not given) | 0% | i | 8% | nt | 11µM*
O=S(=O)(Nc1nc2ccccc2nc1Nc1cccc(S(=O)(=O)N2CCCCC2)c1)c1ccccc1 | 0% | i | -45% | -20 | 35µM*
C(=C\c1ccccc1)/C=N/Nc1nc(N2CCOCC2)nc(N2CCOCC2)n1 | 1% | i | -30% | -4 | -7%
CCOCCCN(C)C1CCN(C(=O)c2oc3ccccc3c2NC(=O)c2cccc([N+](=O)[O-])c2)CC1 | 0% | i | -1% | -66* | -2%
Cc1cc(N2CCCC2=O)cc(C)c1S(=O)(=O)NCCOc1ccc(C(C)(C)C)cc1 | 0% | i | -14% | -3 | 25µM*
Cc1cccn2c(=O)c(/C=C3\SC(=S)NC3=O)c(NCCCN3CCOCC3)nc12 | 5µM* | i | 10µM* | 9 | 16%
Cc1cccc(-c2nc(CSCC(=O)N3CCN(c4cccc(C)c4C)CC3)c(C)o2)c1 | -1% | nt | nt | -14 | nt
Cn1nc(C(=O)NCc2ccccc2)c2ccccc2c1=O | -1% | i | 7% | 6 | 3%
CCc1nc2ccc(C(=O)NCc3cc(OC)ccc3OC)cc2nc1CC | 2% | nt | nt | -27 | nt
Cc1cc(C)c(OCCCCNCc2ccccc2)c(Cl)c1 | 1% | i | ? | -107* | 6%
COC(=O)c1cc(S(=O)(=O)N2CCOCC2)ccc1Sc1ccccc1N | -1% | -99%* | -9% | 1 | -12%
O=C(CN1C(=O)C(c2ccc(F)cc2)=NC12CCCCCC2)Nc1ccccc1Cl | 0% | nt | nt | -13 | nt
CC(C)S(=O)(=O)c1oc(-c2cccs2)nc1S(=O)(=O)c1ccc(F)cc1 | 2% | nt | nt | -79* | nt
COc1cc(C)nc(OCCNC(=O)COc2ccc(Cl)cc2C)n1 | 1% | -109%* | ? | 4 | -1%
Cc1ccc(-c2nn3c(=O)cc(CN4CCN(C(=O)c5ccc(C(C)(C)C)cc5)CC4)nc3s2)cc1 | 5% | nt | nt | nt | nt
CC(C)(C)n1ncc2c(=O)n(CC(=O)OCc3ccccc3)cnc21 | 0% | i | -1% | -11 | 1%
COC(=O)c1ccc([C@H]2Nc3ccc(S(=O)(=O)Nc4cccc(C)c4)cc3[C@H]3C=CC[C@H]32)cc1 | 3% | nt | nt | -70* | nt
COc1cccc(CNC(=O)CCc2c(C)nn(-c3ccc(N4CCOCC4)nn3)c2C)c1 | -1% | nt | nt | nt | nt
Fc1ccc(-[n+]2nc(Nc3ccccc3)sc2-c2c(Cl)cccc2Cl)cc1 | -2% | i | nt | nt | ?
CC1=C/C(=C(/c2cc(C)c(O)c(Br)c2)c2ccccc2S(=O)(=O)O)C=C(Br)C1=O | -37% | i | -161% | ? | 20µM*
O=[N+]([O-])c1ccc(Cl)c2c1C1C=CCC1C(c1ccccn1)N2 (stereo not given) | -2% | i | -4%[15.4 µM] | -118* | -12%
O=[N+]([O-])c1cc2c(c(CSc3ncccn3)c1)OCOC2 | 14µM* | i | 54%[15.4 µM] | 11 | 12%
O=C(Nc1scc(-c2ccc(Br)cc2)c1C(=O)O)c1ccccc1F | nt | i | 12%[15.4 µM] | -27 | -23%
Cc1ccc(C(=O)N/C(=C\c2ccc(-c3ccc(Br)cc3)o2)C(=O)NCCCN(C)C)cc1 | 2% | i | ? | -61* | 4%
Cc1ccc(Nc2nc3nonc3[nH]c2=O)cc1Cl | 0% | i | 10% | -18 | 28µM*
SMILES | RXFP1 ag | Akt phos inh | gsp agonist | RXFP1 antagonist | gsp antagonist
Cc1ccc(-c2nnc(N3CCN(S(C)(=O)=O)CC3)c3ccccc23)cc1 | -1% | i | -3% | -7 | -26%
CC1=NN(c2cccc(C(=O)O)c2)C(=O)/C1=C\C=C/c1ccccc1 | 1% | i | -7%[15.4 µM] | -75* | 28µM*
Cc1ccccc1C(=O)Nc1cccc(OCc2cc(=O)n3cccc(C)c3n2)c1 | 5% | nt | nt | 4 | nt
O=C(NCCc1ccccc1)C1CCC(=O)N1CCc1ccccc1 (stereo not given) | 0% | i | -7% | -3 | 3%
COc1ccc(-c2cc3nc4n(c(=O)c3s2)CCC4)cc1 | 4% | i | 16µM* | 22 | 5%
CCOc1ccc(CNC(=O)c2ccccc2NC(=O)c2nsc3ccccc23)cc1 | 8% | nt | nt | -5 | nt
Cc1ccccc1/C=C1\Sc2ccc(C(=O)N3CCN(c4ccccn4)CC3)cc2N(C)C1=O | 0% | i | -53% | -5 | ?
COc1ccc(NC(=O)c2oc3ccccc3c2NC(=O)C2CCCCC2)c(OC)c1 | 1% | nt | nt | nt | nt
Cc1ccc2nc(NC(=O)CN(C)S(=O)(=O)c3cccc4nsnc34)sc2c1 | 1% | -101%* | -1% | -25 | 9%
Cc1ccc2c(c1)c1c(n2CC(O)CN2CCCCC2C)CCCC1 (stereo not given) | -4% | i | 7% | -92* | 9%
CCC(C)NC(=O)Cn1c(=O)n(-c2ccc(OC)c(OC)c2)c(=O)c2ccccc21 (stereo not given) | 6% | nt | nt | nt | nt
O=C(Nc1cc(Cl)ccc1Oc1ccccc1)C1=COCCO1 | 0% | i | -21% | -75* | -12%
COc1ccc(S(=O)(=O)N2CCC(C(=O)NCCC(=O)NCc3ccncc3)CC2)cc1 | 2% | i | -2% | 5 | 22%
Cc1nc2ccc(S(=O)(=O)NCC(=O)N3CCN(c4ccccn4)CC3)cc2s1 | 0% | -117%* | 0% | 3 | 5%
CC(=O)N1CCN(c2ccc(Nc3ncnc4c3oc3ccccc34)cc2)CC1 | 0% | i | 3% | -35 | 28µM*
COc1ccc(/C=C2\SC(=S)N(NS(=O)(=O)c3ccc(C)cc3)C2=O)c(OC)c1 | 3% | i | 10%[15.4 µM] | -33 | 50µM*
Cc1ccn2c(NC(=O)c3ccccc3)c(-c3cccs3)nc2c1 | -4% | i | -27% | 15 | 9%
CCOc1ccc(NC(=O)CSc2ncc3c(n2)-c2ccc(Cl)cc2N(Cc2ccccc2)S3(=O)=O)cc1 | 11µM* | nt | nt | -4 | nt
COc1ccc(C2C3=C(CC(C)(C)CC3=O)Nc3c2c(=O)[nH]c(=O)n3Cc2ccccc2)cc1OC (stereo not given) | 0% | i | 0% | 9 | -17%
CC(=O)Nc1sc2c(c1C(c1cccs1)N1CCOCC1)CCCC2 (stereo not given) | 3% | -110%* | -48% | -1 | 1%
Cc1occc1C(=O)Nc1ccc(S(=O)(=O)N2CCCC2)cc1 | -2% | i | -8% | 10 | 4%
O=C(CCN1C(=O)/C(=C/c2ccccc2Cl)SC1=S)NNC(=O)c1ccccc1O | -4% | i | -16% | -71* | -23%
CCOC(=O)Cn1c(=O)oc2cc(S(=O)(=O)N3CCN(c4ccccc4OC)CC3)ccc21 | 2% | nt | nt | -65* | nt
COc1ccc2c(C)c(CCC(=O)NCc3ccccc3OC)c(=O)oc2c1 | 1% | nt | nt | -6 | nt

High-throughput results deposited in PubChem BioAssay by National Center for Advancing Translational Sciences (NCATS).
